Data: PubChem BioAssay (EPA / NIEHS)
Results filed as inconclusive are left out. Calls of active or inactive are those of the source. Rule for the calls, unless noted: active = hit-call score of the fitted dose curve at least 0.9, where 1 is the maximum; inactive = score below 0.9.

Key:
[1] = target: Hypoxia-inducible factor 1-alpha (Homo sapiens) (UniProt Q16665); experiment: ATG_HIF1a_CIS: Attagene CIS-FACTORIAL HepG2 Assay for human Hypoxia Inducible Factor 1 (HIF1A) (AID 2282951); details: HepG2 Attagene cis-factorial HIF1a reporter transcription; actives raise or lower the signal
Chain of Hypoxia-inducible factor 1-alpha (Homo sapiens) (Q16665 whole entry, looked up): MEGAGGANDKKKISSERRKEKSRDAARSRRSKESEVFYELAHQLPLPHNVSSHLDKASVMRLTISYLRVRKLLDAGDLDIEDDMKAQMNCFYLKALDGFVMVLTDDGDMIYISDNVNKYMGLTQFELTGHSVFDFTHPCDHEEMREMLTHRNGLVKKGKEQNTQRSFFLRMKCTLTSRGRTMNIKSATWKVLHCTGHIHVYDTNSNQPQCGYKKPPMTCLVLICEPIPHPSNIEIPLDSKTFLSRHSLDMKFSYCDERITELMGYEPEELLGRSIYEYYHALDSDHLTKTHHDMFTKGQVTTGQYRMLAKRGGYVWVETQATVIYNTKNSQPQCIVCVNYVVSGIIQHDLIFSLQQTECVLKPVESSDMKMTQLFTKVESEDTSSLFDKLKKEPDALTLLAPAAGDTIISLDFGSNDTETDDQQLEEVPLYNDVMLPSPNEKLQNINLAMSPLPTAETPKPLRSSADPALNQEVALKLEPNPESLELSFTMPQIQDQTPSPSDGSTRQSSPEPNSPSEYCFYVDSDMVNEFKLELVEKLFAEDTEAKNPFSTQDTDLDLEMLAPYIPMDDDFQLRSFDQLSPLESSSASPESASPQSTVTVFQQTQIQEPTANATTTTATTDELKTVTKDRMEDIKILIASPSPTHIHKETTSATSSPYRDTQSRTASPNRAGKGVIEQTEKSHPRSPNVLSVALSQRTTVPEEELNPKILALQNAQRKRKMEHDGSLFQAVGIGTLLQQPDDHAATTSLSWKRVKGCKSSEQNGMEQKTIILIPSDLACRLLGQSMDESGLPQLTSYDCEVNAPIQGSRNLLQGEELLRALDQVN
Method in brief: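 Dosed 24 h, transfected HepG2 cells yielded total RNA whose reporter transcripts were RT-PCR-amplified and sized by capillary electrophoresis using fluorescent labelling; DMSO defined baseline, with gain and loss of signal both fitted.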

[2] = target: Hepatocyte nuclear factor 6 (Homo sapiens) (UniProt Q9UBC0); experiment: ATG_HNF6_CIS: Attagene CIS-FACTORIAL HepG2 Assay for human Hepatocyte Nuclear Factor 6 (HNF6) (AID 2282952); details: HepG2 Attagene cis-factorial HNF6 reporter transcription; actives raise or lower the signal
Chain of Hepatocyte nuclear factor 6 (Homo sapiens) (Q9UBC0 whole entry, looked up, the tested form may be a part): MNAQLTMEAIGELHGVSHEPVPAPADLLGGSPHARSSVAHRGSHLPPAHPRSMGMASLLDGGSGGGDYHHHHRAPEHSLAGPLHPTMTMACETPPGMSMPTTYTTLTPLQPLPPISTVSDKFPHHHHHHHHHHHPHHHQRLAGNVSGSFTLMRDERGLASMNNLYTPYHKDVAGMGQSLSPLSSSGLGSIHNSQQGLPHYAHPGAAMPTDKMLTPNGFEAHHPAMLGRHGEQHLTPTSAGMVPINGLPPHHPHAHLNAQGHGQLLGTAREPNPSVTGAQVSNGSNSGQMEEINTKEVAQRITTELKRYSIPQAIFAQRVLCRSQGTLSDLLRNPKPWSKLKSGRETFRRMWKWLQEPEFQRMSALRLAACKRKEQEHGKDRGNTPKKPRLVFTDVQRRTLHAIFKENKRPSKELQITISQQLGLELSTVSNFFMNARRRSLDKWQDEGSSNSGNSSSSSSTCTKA
Method in brief: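 Twenty-four-hour chemical treatment of reporter-transfected HepG2 cells precedes RNA isolation, DNase-treated reverse transcription and PCR of reporter sequences. Labelled fragments are sized by capillary electrophoresis and fitted bidirectionally versus DMSO.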

[3] = target: Heat shock factor protein 1 (Homo sapiens) (UniProt Q00613); experiment: ATG_HSE_CIS: Attagene CIS-FACTORIAL HepG2 Assay for human Heat Shock Transcription Factor 1 (HSE) (AID 2282953); details: HepG2 HSE cis-reporter, Attagene RNA transcription; actives raise or lower the signal
Chain of Heat shock factor protein 1 (Homo sapiens) (Q00613 whole entry, looked up): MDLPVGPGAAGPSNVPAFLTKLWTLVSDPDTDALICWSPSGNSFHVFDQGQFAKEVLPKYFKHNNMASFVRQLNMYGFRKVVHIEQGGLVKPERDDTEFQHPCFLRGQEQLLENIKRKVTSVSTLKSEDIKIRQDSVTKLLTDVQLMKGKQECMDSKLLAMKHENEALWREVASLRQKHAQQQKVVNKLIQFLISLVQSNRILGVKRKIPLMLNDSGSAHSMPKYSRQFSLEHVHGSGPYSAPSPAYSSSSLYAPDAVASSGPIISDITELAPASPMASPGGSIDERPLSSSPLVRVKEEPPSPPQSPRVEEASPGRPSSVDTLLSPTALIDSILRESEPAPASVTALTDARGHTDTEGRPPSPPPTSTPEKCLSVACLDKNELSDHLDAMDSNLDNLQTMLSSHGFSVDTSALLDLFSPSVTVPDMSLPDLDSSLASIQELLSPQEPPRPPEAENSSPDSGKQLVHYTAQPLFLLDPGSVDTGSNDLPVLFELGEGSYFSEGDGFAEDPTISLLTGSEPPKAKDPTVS
Method in brief: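 Using HepG2 with transfected cis-driven reporter constructs, compound effects on endogenous factor activity are scored as reporter mRNA change at 24 h. Detection: RT-PCR, HpaI digestion, capillary electrophoresis; bidirectional fitting to DMSO.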

[4] = ATG_MRE_CIS: Attagene CIS-FACTORIAL HepG2 Assay for human Metal Responsive Element (MRE) (AID 2282954); details: HepG2 MRE cis-reporter transcription, Attagene multiplex; actives raise or lower the signal
Method in brief: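 RT-PCR/capillary electrophoresis readout of reporter mRNA, 24 h post-dosing, in HepG2 cells transfected with multiplexed cis-regulated reporter constructs. Gain or loss of signal fitted bidirectionally against DMSO baseline.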

[5] = ATG_PBREM_CIS: Attagene CIS-FACTORIAL HepG2 Assay for human Phenobarbital-responsive Enhancer Module (PBREM) (AID 2282955); details: HepG2 PBREM cis-reporter, Attagene multiplexed transcription; actives raise or lower the signal
Method in brief: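 Transfected liver-derived HepG2 cells exposed 24 h; PBREM reporter transcript quantified via RT-PCR and capillary electrophoresis, with activity in either direction referenced to DMSO.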

[6] = target: Paired box protein Pax-6 (Homo sapiens) (UniProt P26367); experiment: ATG_Pax6_CIS: Attagene CIS-FACTORIAL HepG2 Assay for human Paired Box 6 (PAX6) (AID 2282956); details: HepG2 CIS-FACTORIAL PAX6 reporter transcription, RNA readout; actives raise or lower the signal
Chain of Paired box protein Pax-6 (Homo sapiens) (P26367 whole entry, looked up): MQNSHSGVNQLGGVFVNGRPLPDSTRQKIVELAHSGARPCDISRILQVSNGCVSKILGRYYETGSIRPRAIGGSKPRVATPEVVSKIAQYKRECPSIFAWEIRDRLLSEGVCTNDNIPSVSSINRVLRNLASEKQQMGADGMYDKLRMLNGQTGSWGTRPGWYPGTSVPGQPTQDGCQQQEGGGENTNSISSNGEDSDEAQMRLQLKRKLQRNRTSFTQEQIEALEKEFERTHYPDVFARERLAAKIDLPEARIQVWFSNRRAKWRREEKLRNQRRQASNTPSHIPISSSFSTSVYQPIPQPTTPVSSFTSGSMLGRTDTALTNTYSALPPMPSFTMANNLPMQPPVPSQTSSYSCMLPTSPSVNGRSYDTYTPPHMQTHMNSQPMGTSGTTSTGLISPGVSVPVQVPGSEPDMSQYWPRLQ
Method in brief: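 Read-out is reporter transcript level, measured by RT-PCR with fluorescent primer extension and capillary electrophoresis after 24 h dosing of transfected HepG2 cells. Activity in either direction fitted relative to DMSO control.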

[7] = ATG_PXRE_CIS: Attagene CIS-FACTORIAL HepG2 Assay for human Pregnane X Receptor Element (PXRE) (AID 2282957); details: HepG2 Attagene CIS-FACTORIAL PXRE reporter, mRNA; actives raise or lower the signal
Method in brief: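 Bidirectional activity, baselined to DMSO, derived from reporter mRNA fluorescence (RT-PCR plus capillary electrophoresis) in HepG2 cells bearing cis-promoter reporter units, 24 h exposure.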

[8] = ATG_RORE_CIS: Attagene CIS-FACTORIAL HepG2 Assay for human RAR-related Orphan Receptor Element (RORE) (AID 2282959); details: HepG2 Attagene cis-factorial RORE reporter, mRNA; actives raise or lower the signal
Method in brief: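 Transiently transfected HepG2 reporter cells were treated 24 h. Reporter transcripts were detected by RT-PCR and capillary electrophoresis, with bidirectional fitting against DMSO.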

[9] = ATG_Sox_CIS: Attagene CIS-FACTORIAL HepG2 Assay for human SRY-box transcription factor (SOX) (AID 2282960); details: HepG2 Attagene cis-factorial SOX reporter, mRNA; actives raise or lower the signal
Method in brief: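 Gain- or loss-of-signal endpoint, fitted bidirectionally with DMSO as negative control. Based on reporter mRNA from transfected HepG2 cells harvested 24 h post-treatment and quantified via RT-PCR and capillary electrophoresis.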

[10] = target: Transcription factor Sp1 (Homo sapiens) (UniProt P08047); experiment: ATG_Sp1_CIS: Attagene CIS-FACTORIAL HepG2 Assay for human Specificity Protein 1 (Sp1) (AID 2282961); details: HepG2 Sp1 cis-reporter transcription, actives raise or lower the signal
Chain of Transcription factor Sp1 (Homo sapiens) (P08047 whole entry, looked up, the tested form may be a part): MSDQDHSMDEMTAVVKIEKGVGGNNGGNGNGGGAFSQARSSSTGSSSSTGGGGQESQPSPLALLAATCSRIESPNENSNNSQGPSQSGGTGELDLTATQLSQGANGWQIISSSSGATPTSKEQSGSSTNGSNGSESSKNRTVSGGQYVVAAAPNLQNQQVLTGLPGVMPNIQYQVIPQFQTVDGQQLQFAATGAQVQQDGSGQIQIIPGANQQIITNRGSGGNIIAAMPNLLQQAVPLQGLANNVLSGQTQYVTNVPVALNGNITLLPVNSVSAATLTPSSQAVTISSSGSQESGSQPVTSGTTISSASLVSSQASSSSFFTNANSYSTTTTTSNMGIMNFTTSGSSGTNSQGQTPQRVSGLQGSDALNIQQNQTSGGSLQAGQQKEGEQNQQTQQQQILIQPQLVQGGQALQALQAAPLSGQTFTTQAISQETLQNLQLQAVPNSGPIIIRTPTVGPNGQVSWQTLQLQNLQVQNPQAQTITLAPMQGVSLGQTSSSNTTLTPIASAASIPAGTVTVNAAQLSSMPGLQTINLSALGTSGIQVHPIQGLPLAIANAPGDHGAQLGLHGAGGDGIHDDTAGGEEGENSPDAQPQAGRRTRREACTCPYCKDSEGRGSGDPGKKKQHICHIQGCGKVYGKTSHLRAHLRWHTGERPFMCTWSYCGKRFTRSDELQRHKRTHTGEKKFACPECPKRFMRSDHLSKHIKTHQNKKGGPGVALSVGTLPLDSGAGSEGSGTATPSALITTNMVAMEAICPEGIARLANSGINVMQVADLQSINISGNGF
Method in brief: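 Endpoint reflects endogenous Sp1 transcriptional activity, not an exogenous fusion protein: HepG2 cells with transfected cis-regulated reporters, 24 h dosing, RT-PCR/capillary electrophoresis mRNA read-out, DMSO-normalised bidirectional fit.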

[11] = ATG_SREBP_CIS: Attagene CIS-FACTORIAL HepG2 Assay for human Sterol Regulatory Element Binding (SREBP) (AID 2282962); details: HepG2 Attagene cis-factorial SREBP reporter, mRNA; actives raise or lower the signal
Method in brief: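 Endogenous SREBP activity read as cis-element-driven reporter transcript in transiently transfected HepG2, 24 h post-dosing; quantified via RT-PCR plus capillary electrophoresis of fluorescent fragments. Gain or loss of signal fitted relative to DMSO baseline.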

[12] = ATG_TCF_b_cat_CIS: Attagene CIS-FACTORIAL HepG2 Assay for human T-Cell-Factor with beta-catenin (TCF/b-cat) (AID 2282965); details: HepG2 TCF/beta-catenin cis-reporter transcription, actives raise or lower the signal
Method in brief: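 HepG2, transient MRTU transfection, cis-element-driven reporters (endogenous TFs). 24 h compound exposure. Readout: reporter mRNA by RT-PCR + 6-FAM primer extension, HpaI digest, capillary electrophoresis. Gain/loss fit vs DMSO baseline.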

[13] = ATG_TAL_CIS: Attagene CIS-FACTORIAL HepG2 Assay for human TAL Basal Promoter (AID 2282966); details: HepG2 Attagene cis-factorial TAL promoter reporter; actives raise or lower the signal;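 note: background control endpoint measuring basal TAL promoter reporter mRNA not a specific factor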
Method in brief: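 Human hepatoma HepG2 cells, transfected with promoter-regulated reporter units, were treated 24 h. Reporter transcript levels, measured through RT-PCR and capillary electrophoresis, were fitted for gain or loss relative to DMSO.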

[14] = ATG_TGFb_CIS: Attagene CIS-FACTORIAL HepG2 Assay for human Transforming Growth Factor (TGF) (AID 2282967); details: HepG2 Attagene CIS TGFb reporter, mRNA transcription; actives raise or lower the signal
Method in brief: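 After a 24-hour incubation with compound, transfected HepG2 cells were lysed for RNA; reporter cDNA was amplified, fluorescently end-labeled and separated by CE. DMSO served as baseline for bidirectional fits.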

[15] = target: Estrogen receptor (Homo sapiens) (UniProt P03372); experiment: ATG_ERa_TRANS: Attagene TRANS-FACTORIAL HepG2 Assay for human Estrogen Receptor alpha (ERa) (AID 2282970; active = hit-call score of the fitted dose curve at least 0.9, where 1 is the maximum); details: HepG2 Attagene TRANS ERa GAL4 reporter, mRNA
Chain of Estrogen receptor (Homo sapiens) (P03372 whole entry, looked up, the tested form may be a part): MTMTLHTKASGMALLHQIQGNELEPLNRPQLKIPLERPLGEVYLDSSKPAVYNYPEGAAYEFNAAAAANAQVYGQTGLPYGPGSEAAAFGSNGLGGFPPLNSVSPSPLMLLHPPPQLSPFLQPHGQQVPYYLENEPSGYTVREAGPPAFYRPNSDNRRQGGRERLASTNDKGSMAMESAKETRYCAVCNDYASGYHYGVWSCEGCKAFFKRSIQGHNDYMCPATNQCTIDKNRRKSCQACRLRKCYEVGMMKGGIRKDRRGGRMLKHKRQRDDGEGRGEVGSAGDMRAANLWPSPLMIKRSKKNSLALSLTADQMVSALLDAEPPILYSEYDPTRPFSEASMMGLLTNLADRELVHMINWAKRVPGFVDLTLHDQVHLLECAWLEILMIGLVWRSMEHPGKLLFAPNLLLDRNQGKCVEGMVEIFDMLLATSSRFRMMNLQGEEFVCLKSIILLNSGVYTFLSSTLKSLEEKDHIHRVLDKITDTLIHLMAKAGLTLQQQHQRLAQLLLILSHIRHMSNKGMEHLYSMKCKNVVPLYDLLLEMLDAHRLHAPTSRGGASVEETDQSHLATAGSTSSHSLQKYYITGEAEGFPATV
Method in brief: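 Signal derives from fluorescence of labelled reporter PCR fragments separated by capillary electrophoresis. HepG2 cells transiently carrying multiple GAL4-UAS reporter units were treated 24 hours, and induction above DMSO baseline was fitted as activity.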

[16] = target: Signal transducer and activator of transcription 3 (Homo sapiens) (UniProt P40763); experiment: ATG_STAT3_CIS: Attagene CIS-FACTORIAL HepG2 Assay for human Signal Transducer and Activator of Transcription 3 (STAT3) (AID 2282963); details: HepG2, Attagene cis-factorial STAT3 reporter transcription; actives raise or lower the signal
Chain of Signal transducer and activator of transcription 3 (Homo sapiens) (P40763 whole entry, looked up, the tested form may be a part): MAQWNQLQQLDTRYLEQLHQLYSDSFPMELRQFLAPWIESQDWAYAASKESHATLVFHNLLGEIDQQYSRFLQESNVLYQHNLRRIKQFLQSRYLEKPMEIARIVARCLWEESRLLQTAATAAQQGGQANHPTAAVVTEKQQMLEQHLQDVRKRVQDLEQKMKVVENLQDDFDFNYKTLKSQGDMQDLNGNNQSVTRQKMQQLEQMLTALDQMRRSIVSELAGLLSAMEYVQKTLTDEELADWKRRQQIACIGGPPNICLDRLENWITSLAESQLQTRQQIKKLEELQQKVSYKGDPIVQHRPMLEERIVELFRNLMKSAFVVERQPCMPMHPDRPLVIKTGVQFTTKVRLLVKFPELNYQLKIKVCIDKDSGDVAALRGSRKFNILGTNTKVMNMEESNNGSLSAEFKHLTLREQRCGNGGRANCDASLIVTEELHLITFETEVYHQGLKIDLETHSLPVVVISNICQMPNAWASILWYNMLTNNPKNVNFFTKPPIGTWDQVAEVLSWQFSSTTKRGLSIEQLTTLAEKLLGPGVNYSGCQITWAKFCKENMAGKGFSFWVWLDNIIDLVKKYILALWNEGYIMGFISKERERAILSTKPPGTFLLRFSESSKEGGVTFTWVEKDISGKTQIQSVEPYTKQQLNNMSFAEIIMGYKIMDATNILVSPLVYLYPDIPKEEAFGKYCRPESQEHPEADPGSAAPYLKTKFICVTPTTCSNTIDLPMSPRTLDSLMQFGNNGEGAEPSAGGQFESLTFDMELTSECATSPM
Method in brief: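 Readout: fluorescent reporter mRNA fragments resolved by capillary electrophoresis. Setup: HepG2 transfected with MRTUs reporting endogenous transcription-factor activity, dosed 24 h. Gain or loss of signal fitted bidirectionally against DMSO control.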

[17] = ATG_TA_CIS: Attagene CIS-FACTORIAL HepG2 Assay for human TA Basal Promoter (AID 2282964); details: HepG2 Attagene CIS-factorial TA basal promoter reporter; actives raise or lower the signal
Method in brief: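 Transient MRTU transfection of HepG2 preceded 24 h compound exposure. Reporter mRNA levels were then read by RT-PCR with capillary electrophoresis, and this background-control endpoint was fitted bidirectionally to DMSO.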

[18] = ATG_VDRE_CIS: Attagene CIS-FACTORIAL HepG2 Assay for human Vitamin D Receptor Element (VDRE) (AID 2282968); details: HepG2 VDRE cis-reporter transcription, actives raise or lower the signal
Method in brief: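 Transient MRTU transfection of HepG2, 24 h compound exposure. Readout: reporter transcripts via RT-PCR and capillary electrophoresis, fluorescence. Bidirectional fit vs DMSO.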

[19] = ATG_PPRE_CIS: Attagene CIS-FACTORIAL HepG2 Assay for human Peroxisome Proliferator-activated Response Element (PPRE) (AID 2282958); details: HepG2 PPRE cis-element reporter, Attagene transcription factor profiling; actives raise or lower the signal
Method in brief: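 Measured endpoint: PPRE-controlled reporter mRNA, detected by RT-PCR and capillary electrophoresis fluorescence, from transiently transfected HepG2 cells 24 h after dosing. Curves fitted in both directions using DMSO baseline.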

[20] = target: Nuclear receptor subfamily 1 group I member 3 (Homo sapiens) (UniProt Q14994); experiment: ATG_CAR_TRANS: Attagene TRANS-FACTORIAL HepG2 Assay for human Constitutive Androstane Receptor (CAR) (AID 2282969; active = hit-call score of the fitted dose curve at least 0.9, where 1 is the maximum;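 note: activators raise reporter mRNA above DMSO so AC50 marks induction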); details: HepG2 Attagene TRANS-FACTORIAL CAR reporter
Chain of Nuclear receptor subfamily 1 group I member 3 (Homo sapiens) (Q14994 whole entry, looked up, the tested form may be a part): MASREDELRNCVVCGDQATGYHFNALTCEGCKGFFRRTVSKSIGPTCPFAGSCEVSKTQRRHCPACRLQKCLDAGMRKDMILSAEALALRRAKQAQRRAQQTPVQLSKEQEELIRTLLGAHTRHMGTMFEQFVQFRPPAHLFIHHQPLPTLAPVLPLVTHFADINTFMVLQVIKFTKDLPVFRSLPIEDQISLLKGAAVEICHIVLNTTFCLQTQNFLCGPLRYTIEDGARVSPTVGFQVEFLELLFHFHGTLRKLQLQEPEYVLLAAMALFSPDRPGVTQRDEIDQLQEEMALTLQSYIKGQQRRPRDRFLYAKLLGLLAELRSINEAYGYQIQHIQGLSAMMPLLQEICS
Method in brief: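 Transiently transfected HepG2, multiplex TRANS reporters (CAR-Gal4 chimera driving GAL4-UAS reporter). 24 h dosing. Readout: reporter transcript by RT-PCR + capillary electrophoresis, fluorescence intensity; positive direction vs DMSO.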

Measured: AC50

Nc1nc(N)nc(Cl)n1
not listed: [16] | [17] | [18] | [19] | [20]
inactive: all other assays above

Cc1cc(SCc2sc(-c3ccc(C(F)(F)F)c(F)c3)nc2C)ccc1OCC(=O)O
active: [1] 17.2 µM | [3] 50.9 µM | [4] 24.5 µM | [6] 33.4 µM | [7] 1.32 µM | [8] 8.36 µM | [17] 23 µM | [12] 24.8 µM | [13] 15.5 µM | [18] 9.54 µM
inactive: [2] | [5] | [9] | [10] | [11] | [16] | [14]

O=CCCl
inactive: [8] | [9] | [10] | [16] | [12] | [13] | [14]
active: [1] 55 µM | [2] 32.6 µM | [3] 48.6 µM | [4] 43.2 µM | [5] 25.2 µM | [7] 37.2 µM | [11] 26.6 µM | [17] 182 µM | [18] 32.3 µM

O=C(O)COc1ccc(Cl)cc1
not listed: [8]
inactive: all other assays above

FC(F)OCC(F)(F)C(F)(F)F
not listed: [6] | [15] | [17] | [20]
inactive: all other assays above

CN(N=O)C(N)=O
not listed: [15] | [17] | [19] | [20]
inactive: all other assays above

CC(C)N(C(=O)CCl)c1ccccc1
inactive: [2] | [5] | [7] | [16] | [17] | [12] | [13]
active: [1] 8.65 µM | [3] 52.4 µM | [4] 44.6 µM | [6] 53.6 µM | [9] 48.2 µM | [10] 26.5 µM | [11] 33.4 µM | [14] 8.03 µM

O=C(CCl)Nc1ccccc1
active: [1] 69.2 µM | [3] 49 µM | [4] 56.4 µM | [7] 33.4 µM | [19] 3.66 µM | [9] 32.9 µM | [10] 25.8 µM | [11] 6.32 µM
not listed: [6] | [18] | [20]
inactive: all other assays above
